This is a sample that favours compounds with a hit; in the whole collection about 2.4% have one here.
Pol iota inh: DNA polymerase iota (human) inhibition | Q9UNA4 | Pol iota fluorescent replication assay, 10 min | Potency, µM (highest dose often 115 µM), inactives show at the highest dose activity, negative = inhibition, actives largely listed as inhibitors | hit rate 1% among 390,000
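Pol iota at 10 nM preincubated 15 min with compounds at room temperature; reaction started with fluorescent substrate, 50 nM final. Fluorescence read kinetically at 0 and 10 min; buffer-only wells as negative control.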
Pol kappa inh-1: DNA polymerase kappa (human) inhibition | Q9UBT6 | purified Pol kappa, fluorescent DNA synthesis assay, 10 min | Potency, µM (highest dose often 107 µM), for the others: at the highest dose activity, negative = inhibition, most hits filed as inhibitors | hit rate 0.53% among 400,000 | AID 588579; note: % is set by controls: 0 for no effect and ±100 for the full control effect
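Enzyme at 10 nM met test compounds for 15 min at room temperature. Substrate addition (50 nM final) began the reaction, which was monitored by fluorescence at 0 and 10 min.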
GCN5L2 inh: inhibitors of human GCN5L2 histone acetyltransferase; GCN5L2 HAT assay, ThioGlo1 CoA-SH fluorescence; Potency, µM (titrated, usually from 58.9 µM), for inactives: at the highest dose activity change, negative = inhibition, usual class: inhibitors; hit rate 0.21% among 390,000; AID 504327; note: % is set by controls: 0 for no effect and ±100 for the full control effect
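Compounds, pin-transferred from DMSO stocks, meet 20nM GCN5L2 for 15 min before the reaction begins with H3(1-25) peptide (75uM) and acetyl-CoA (70uM). Thiol-reactive ThioGlo1 reports CoA release over 20 min at room temperature.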
GLS inh: blocks human kidney-isoform glutaminase activity. GLS enzymatic activity, qHTS titration. Potency, µM (titrated, usually from 45.5 µM), for the others: at the top dose activity change, negative = inhibition, usual class: inhibitors. hit rate 0.21% among 410,000. AID 624170; note: % is set by controls: 0 for no effect and ±100 for the full control effect
Target sequence (O94925 whole entry, looked up, canonical isoform): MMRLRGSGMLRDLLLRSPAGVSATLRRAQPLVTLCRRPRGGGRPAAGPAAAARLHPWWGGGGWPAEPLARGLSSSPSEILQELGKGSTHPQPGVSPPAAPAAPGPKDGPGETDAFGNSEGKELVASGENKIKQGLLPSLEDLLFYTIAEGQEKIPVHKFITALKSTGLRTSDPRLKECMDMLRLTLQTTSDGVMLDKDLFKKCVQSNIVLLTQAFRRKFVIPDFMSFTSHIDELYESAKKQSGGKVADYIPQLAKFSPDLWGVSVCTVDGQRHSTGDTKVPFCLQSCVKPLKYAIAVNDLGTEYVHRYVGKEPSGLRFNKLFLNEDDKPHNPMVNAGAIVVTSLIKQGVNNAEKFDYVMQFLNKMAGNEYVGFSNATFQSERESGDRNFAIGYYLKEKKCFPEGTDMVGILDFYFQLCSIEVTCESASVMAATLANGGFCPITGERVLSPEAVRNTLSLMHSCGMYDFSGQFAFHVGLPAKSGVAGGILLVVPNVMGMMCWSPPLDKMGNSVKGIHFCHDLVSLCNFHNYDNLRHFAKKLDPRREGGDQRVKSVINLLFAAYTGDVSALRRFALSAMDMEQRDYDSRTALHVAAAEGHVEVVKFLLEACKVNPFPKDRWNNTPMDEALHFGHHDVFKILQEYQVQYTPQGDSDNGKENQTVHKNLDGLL
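hKGA in 45 mM KH2PO4 (pH 8.2), 0.02% Tween-20 with compound, then 1mM L-Glutamine (stock as added) plus glutamate oxidase/HRP/Amplex red coupling mix. Fluorescence read initially and after 30 min at RT; signal change reflects glutamate formation.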
Pol eta inh-1: inhibitors of human DNA polymerase eta. recombinant Pol eta, fluorescent DNA replication assay. Potency, µM (top dose mostly 114 µM), for the others: at the highest dose activity change, negative = inhibition, usual class: inhibitors. hit rate 1.2% among 390,000. AID 588591; note: % is set by controls: 0 for no effect and ±100 for the full control effect
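Fluorescent replication assay: 50 nM final substrate added after a 15 min room-temperature compound preincubation with 10 nM enzyme. Signal taken at 0 min and again at 10 min.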
Pol beta inh: DNA polymerase beta (human) inhibition | P06746 | Pol beta primer extension/strand displacement, fluorescence kinetic | hit rate 1.3% among 340,000 | Potency, µM (doses to about 114 µM), for the others: at the top dose activity change, negative = inhibition, hits mostly inhibitors; note: % is set by controls: 0 for no effect and ±100 for the full control effect
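Human Pol beta at 10 nM; strand-displacement substrate 50 nM final. Compound exposure 15 min at room temperature before start, reaction 10 min at room temperature.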
TbPGK inh: TbPGK inhibition, hit validation; Potency, µM (doses to about 57.5 µM), for inactives: at the highest dose activity change, negative = inhibition, most hits filed as inhibitors; TbPGK coupled GAPDH assay, Kinase-Glo luminescence; AID 686980; shares compounds with Pol kappa inh-1; hit rate 79% among 500; note: % is set by controls: 0 for no effect and ±100 for the full control effect; nearly all actives have a fitted effect of over 65% in size
POLI cherry-pick: Human Pol iota inhibitor confirmatory assay; Pol iota primer extension, TAMRA/BHQ fluorescence; hit rate 77% among 1,500; Potency, µM, most hits filed as inhibitors; shares compounds with Pol kappa inh-1
Pol kappa inh-2: Pol kappa (human) inhibition, cherry-pick confirmation. shares compounds with Pol eta inh-1. purified Pol-kappa, fluorescent strand-displacement substrate. Potency, µM, most hits filed as inhibitors. hit rate 76% among 920. AID 720501
Pol eta inh-2: confirmation of human DNA polymerase eta inhibitors. Pol eta primer extension, TAMRA/BHQ fluorescence, 10 min. Potency, µM, hits mostly inhibitors. AID 720502. hit rate 64% among 2,600. shares compounds with Pol eta inh-1
* = called active by the depositor; ? = inconclusive; . = not tested or not shown; [ ] = another dose, or the depositor's remark. Calls come from the whole dose curve; as a rule, active = well fitted curve in the direction sought with a large enough effect; inconclusive = small, poorly fitted or top-dose-only effect, or another doubt; inactive = no such curve, though single readings can be large; an effect the other way counts as inactive or inconclusive. Potency is the fitted concentration of half-maximal effect.

SMILES	Pol iota inh	Pol kappa inh-1	GCN5L2 inh	GLS inh	Pol eta inh-1	Pol beta inh	POLI cherry-pick	Pol eta inh-2	others
N#Cc1ccc(NC(=O)COc2ccccc2C(=O)Nc2ccccc2)cc1	-16%	-21%	.	.	.	.	.	.
Cc1ccc2c(c1)N(C(=O)NCc1ccccc1)CCO2	7%	-14%	-3%	-4%	-9%	-1%	.	.
O=C1C=CC(=O)N1c1ccccc1N1C(=O)C=CC1=O	40µM*	?	.	?	?	.	?	?
CCn1cc(C(=O)O)c(=O)c2cc(F)c(N/N=C/c3ccccc3)cc21	?	-26%	-2%	6%	2.5µM*	?	84*	2.7*
COc1cc(C(=O)NCC(=O)OCC(=O)Nc2ncc(Cl)cc2Cl)cc(OC)c1OC	79%	2%	-11%	-7%	-6%	15%	.	.
O=c1cc(-c2ccc(O)cc2)oc2cc(O)c(C3OC(CO)C(O)C(O)C3O)c(O)c12 (stereo not given)	35µM*	40µM*	0%	?	20µM*	8.9µM*	34*	24*
O=C(N/N=C/c1cn(Cc2cccc(F)c2)c2ccccc12)c1cc(O)cc(O)c1	?	7.1µM*	-25%	2.5µM*	1.6µM*	1.4µM*	8.4*	8.5*	TbPGK inh=2.1µM*
O=C1C=C(N2CCCCC2)c2ccccc2C1=O	8.9µM*	-10%	.	5%	20µM*	.	34*	24*
N#C/C(=C\c1ccc(OCc2ccc(F)cc2)cc1)C(=O)Nc1cccc(C(=O)O)c1	?	?	-23%	?	40µM*	?	?	?	Pol kappa inh-2=42*
COc1ccc(-c2csc(NC3OC(=O)c4c3ccc(OC)c4OC)n2)cc1OC (stereo not given)	6%	-5%	-5%	-6%	-15%	0%	.	.
O=C(O)CSc1cc(NS(=O)(=O)c2ccc(Cl)cc2)c2ccccc2c1O	3.2µM*	-18%	55%	2%	20µM*	79µM*	84*	76*	Pol kappa inh-2=67*
Cn1nc(-c2cccnc2)nc2c(=O)n(C)c(=O)nc1-2	-85%	-7%	.	.	.	.	1.7*	2.4*
Cc1c(Cl)cnc(NC(=O)COC(=O)/C=C/c2ccco2)c1Cl	22µM*	79µM*	?	?	22µM*	.	?	60*	Pol kappa inh-2=60*
O=C(CC(NS(=O)(=O)c1ccc(Cl)cc1)c1ccco1)NCc1ccco1 (stereo not given)	?	?	-11%	-27%	?	4%	.	.
O=C(COC(=O)c1cc2c(s1)CCC2)Nc1ccc(F)cc1	20µM*	32µM*	?	30%	18µM*	8.9µM*	24*	24*
Cc1cc(Nc2cccc(C(F)(F)F)c2)nc2ccc(NC(=O)c3cncc(Br)c3)cc12	26%	?	-1%	4%	-22%	2%	.	.
Cc1nn(-c2ccccc2)c(Cl)c1/C=N/Nc1ccc(S(=O)(=O)Nc2ccccc2C(=O)O)cc1[N+](=O)[O-]	40µM*	?	?	1%	35µM*	45µM*	?	43*	Pol kappa inh-2=24*
Cc1c(Cl)cnc(NC(=O)COC(=O)c2ccc3c(c2)OCO3)c1Cl	72%	-4%	-5%	4%	?	5%	.	.
COc1ccc(Cl)cc1NC(=O)c1ccc2c(SCC(=O)O)c3c(nc2c1)CCCC3	?	-4%	-4%	-1%	-19%	-19%	.	.
Cc1nn(-c2ccccc2)c(C)c1/C=N/NC(=O)c1cc(O)cc(O)c1	60%	5%	-2%	27%	-16%	10%	.	.
O=C(CSc1nccc(=O)[nH]1)N1N=C2/C(=C/c3ccco3)CCCC2C1c1ccco1 (stereo not given)	45µM*	?	?	64%	25µM*	28µM*	38*	30*
O=S(=O)(O)c1ccc(O)c2cc(Nc3ccccc3)ccc12	?	2.8µM*	.	2.2µM*	0.79µM*	.	0.67*	0.76*	TbPGK inh=0.65µM*;Pol kappa inh-2=0.53*
O=C(/C=C/c1ccco1)NCC1OCCc2ccccc21 (stereo not given)	14µM*	35µM*	-27%	0%	13µM*	14µM*	42*	43*
O=C(c1cccc(-n2cccc2)c1)N1CCN(S(=O)(=O)c2c(F)cccc2F)CC1	22µM*	?	1%	-4%	20µM*	?	67*	76*
CC(=O)Oc1ccc(/C=N\NC(=O)c2cc3c(ccc4ccccc43)o2)cc1	17%	10%	-17%	-10%	-11%	?	.	.
SMILES	Pol iota inh	Pol kappa inh-1	GCN5L2 inh	GLS inh	Pol eta inh-1	Pol beta inh	POLI cherry-pick	Pol eta inh-2	others
O=Cc1ccc2oc3nc4n(c(=O)c3c(=O)c2c1)CCCS4	7.9µM*	20µM*	?	?	2.5µM*	8.9µM*	4.7*	11*	Pol kappa inh-2=8.4*
NN=C1c2ccccc2C(=O)C1C(=O)C(c1ccccc1)c1ccccc1 (stereo not given)	40µM*	22µM*	.	?	?	.	75*	85*	Pol kappa inh-2=17*
Cc1cc(NC(=O)CSc2ncc(C(=O)Nc3ccc(F)cc3)c(=O)n2C)no1	40%	-7%[60.1 µM]	0%	0%	-3%	-1%	.	.
COc1ccc(S(=O)(=O)Nc2cc(SCC(=O)O)c(O)c3ccccc23)cc1	4µM*	-17%	73%	?	7.9µM*	?	?	?
CCOc1ccc(NC(=O)CN(C)C(=O)c2cc3c(s2)CCC3)cc1OCC	.	.	.	?	3.5µM*	.	17*	34*	Pol kappa inh-2=19*
O=C(Nc1nccs1)[C@@H]1CC=C[C@@H]2CCN(Cc3ccc(Cl)c(Cl)c3)C(=O)[C@@H]21	9%	-9%	.	.	.	.	.	.

Compound activity as filed in PubChem.
